Laboratory results reported in PubChem BioAssay (NCATS).
Records with an inconclusive call do not appear. The source made the active and inactive calls. Calls follow the shape of the full dose curve. Square brackets hold non-standard residues; d marks the D form. Peptide text beside a SMILES is read from it. * marks the point of attachment. Nle = CCCC[C@H](N)C(=O)O; Cbz = O=C(OCc1ccccc1)*; CH2Cl = ClC*

assay: Confirmatory qHTS for VERO E6 Cytotoxicity Assay: Counterscreen for SARS-CoV-2 CPE Assay (AID 1508605); settings: cell viability luminescence; series mostly up to 20 µM; activity change, negative = cytotoxic: at the top concentration; also: nearly all actives have a fitted effect of over 60% in size; as to activity change, negative = cytotoxic: % is scaled to controls: 0 for no effect and ±100 for the full control effect
Potency is read from the fitted curve at half-maximal effect.

Structure (SMILES)	activity change, negative = cytotoxic	Potency
CCN(CC)CCCS(=O)(=O)N[C@H](CCc1ccccc1)c1nc(Cc2ccc(Br)cc2)no1	-13.7% (inactive)	
Cc1ncc(NC(=O)c2ccc(CN3CCN(C)CC3)c(C(F)(F)F)c2)cc1Nc1nccc(-c2cccnc2)n1	-15.2% (inactive)	
CNCc1ccc(-c2cc(-c3nc(-c4ccc(S(=O)(=O)C(C)C)cc4)cnc3N)on2)cc1		11.2 µM (active)
CCOc1ccc(-c2nc(-c3cccc4c3CCC4NCCO)no2)cc1OCC (configuration not stated)	-1.25% (inactive)	
CCCCCCCCC(=O)N[C@H](CN1CCCC1)[C@H](O)c1ccc2c(c1)OCCO2	-23.1% (inactive)	
Nc1ncnc2c1c(-c1ccc(Oc3ccccc3)cc1)nn2[C@@H]1CCCNC1		8.91 µM (active)
CC1(C)CC[C@]23CO[C@@]4(CCC5[C@@]6(C)CC[C@H](O[C@@H]7OC[C@H](O[C@@H]8O[C@H](CO)[C@@H](O)[C@H](O)[C@H]8O[C@@H]8OC[C@@H](O)[C@H](O)[C@H]8O)[C@H](O)[C@H]7O[C@@H]7O[C@H](CO)[C@@H](O)[C@H](O)[C@H]7O)[C@@](C)(CO)C6CC[C@@]5(C)[C@]4(C)C[C@H]2O)[C@@H]3C1 (some centres not stated)		3.03 µM (active)
C/C(=N\NC(=O)c1cccc(S(=O)(=O)N2CCOCC2)c1)c1cc(Cl)ccc1O		1 µM (active)
CCCC[C@@H](C=O)NC(=O)[C@H](CC(C)C)NC(=O)OCc1ccccc1	2.99% (inactive)	
Cc1cccc(/C=N/Nc2cc(N3CCOCC3)nc(OCCc3ccccn3)n2)c1	-20.4% [at 1.7 µM] (inactive)	
CN(C)CCN(Cc1ccc(-c2ccc(CNCCc3ccccc3)cc2)cc1)C(=O)CCC1CCCC1		3.98 µM (active)
CC(=O)c1c(OCCN2CCCCC2)c(OCCC(C)c2ccc(F)cc2)c2oc(C)nc2c1C (configuration not stated)	-15.5% (inactive)	
CCCCNc1ncc2c(-c3ccc(CN4CCN(C)CC4)cc3)cn(C3CCC(O)CC3)c2n1 (configuration not stated)		3.16 µM (active)
Cc1cc(C)c(CNC(=O)c2cc(-c3ccc(N4CCN(C)CC4)nc3)cc3c2c(C)cn3C(C)C)c(=O)[nH]1	-10.2% (inactive)	
CN(C)c1nc(NC2CCC(NCCc3ccc(Br)cc3OC(F)(F)F)CC2)nc2ccccc12 (configuration not stated)		3.98 µM (active)
COc1cc(-n2cnc3cc(-c4ccc(Cl)cc4)sc3c2=O)ccc1OCCN1CCCC1	-16.3% (inactive)	
Fc1ccc2c(CCNCc3cccc(OCC(F)(F)C(F)F)c3)c[nH]c2c1	-27.3% (inactive)	
CCC(CC)COC(=O)[C@H](C)N[P@](=O)(OC[C@H]1O[C@@](C#N)(c2ccc3c(N)ncnn23)[C@H](O)[C@@H]1O)Oc1ccccc1	0.98% (inactive)	
O=C1Nc2nc(-c3c(O)cccc3OCC3CC3)cc([C@@H]3CCCNC3)c2CO1	-26.6% (inactive)	
CONC(=O)Nc1ccc(-c2sc3c(c2CN(C)Cc2ccccc2)c(=O)n(-c2ccccc2)c(=O)n3Cc2c(F)cccc2F)cc1	-7.38% (inactive)	
CC#C[C@@H](CC(=O)O)c1ccc(OCc2cccc(-c3ccc(C(F)(F)F)cc3)c2)cc1	-15.9% (inactive)	
CNC(=O)c1ccc2c(C(=Nc3cccc(CN(C)C)c3)c3ccccc3)c(O)[nH]c2c1	-21.1% (inactive)	
Cc1cnc(NC(=O)c2cc(S(=O)(=O)N(C)C)ccc2N2CCCC2)s1	-18.5% (inactive)	
CN(C)CCN(Cc1ccccc1)C(=O)c1cc(-c2ccc(F)cc2)n2nc(C(C)(C)C)cc2n1	-13.7% (inactive)	
C=CC(=O)N[C@H]1CCOC[C@H]1Nc1ncc2cc(-c3c(Cl)c(OC)cc(OC)c3Cl)ccc2n1	-11.2% (inactive)	
COc1ccc(NS(=O)(=O)c2sc3ccc(Cl)cc3c2C)cc1N1CCNCC1	-12.9% (inactive)	
Cc1cc2cc(Oc3ccnc(Nc4cccc(CS(=O)(=O)NCCN(C)C)c4)n3)ccc2[nH]1		11.2 µM (active)

assay: Confirmatory qHTS for activators (rescue) of SARS-CoV-2 Cytopathic Effect (CPE) (AID 1508606); settings: Vero E6 SARS-CoV-2 CPE rescue, viability luminescence; series mostly up to 20 µM; CPE rescue (activation): at the top concentration; also: nearly all actives have a fitted effect of over 70% in size; as to CPE rescue (activation): 0% is about no effect

Structure (SMILES)	CPE rescue (activation)	Potency
CC1CCN(C(c2ccc(F)cc2)c2ccc(C(C)C(=O)O)cc2-c2ccc(C(F)(F)F)cc2)CC1 (configuration not stated)	-11.1% (inactive)	
CC(C)C[C@H](NC(=O)CNC(=O)OCc1ccccc1)C(=O)N[C@@H](Cc1ccccc1)C(=O)CCl (Cbz-Gly-Leu-Phe-CH2Cl)		1 µM (active)
CCCN1CCN(c2ccc(C(=O)NC3(C(=O)NCC#N)CCCCC3)cc2)CC1		1 µM (active)
COc1ccc2c(c1)CN(C(=O)CCN1CCC(Cc3ccccc3)CC1)CCS2		4.92 µM (active)
CCC[C@@H](NC(=O)N1C(=O)C(CC)(CC)[C@@H]1Oc1ccc(C(=O)N2CCN(C)CC2)cc1)c1ccc2c(c1)OCO2		11.2 µM (active)
CN1CCN(c2ccc(C(=O)Nc3n[nH]c4ccc(Cc5cc(F)cc(F)c5)cc34)c(NC3CCOCC3)c2)CC1	-17.6% (inactive)	
CCN(CC)CC1CCN(c2ncc3ncnc(Nc4ccc(F)c(Cl)c4)c3n2)CC1	-9.4% (inactive)	
COC(=O)Nc1cc(Nc2cc(NC3CC3)c3ncc(C#N)n3n2)c(Cl)c(N2CCN(C)CC2)c1	-15.3% (inactive)	
CCCC[C@@H](C=O)NC(=O)[C@H](CC(C)C)NC(=O)[C@H](CC(C)C)NC(C)=O (Ac-Leu-Leu-[Nle]-aldehyde)		2 µM (active)
CC[C@H](NC(=O)[C@H](CS(=O)(=O)CC1CC1)N[C@@H](c1ccc(F)cc1)C(F)(F)F)C(=O)C(=O)NC1CC1		0.112 µM (active)
CC1OC2OC3C(OCC(O)C3O)OC(=O)C34CCC(C)(C)CC3C3=CCC5C6(C)CC(O)C(OC7OC(CO)C(O)C(O)C7OC7OCC(OC(=O)CC(C)(O)CC(=O)OC1C(OC1OCC(O)C(O)C1O)C2O)C(O)C7O)C(C)(CO)C6CCC5(C)C3(C)CC4O (configuration not stated)	-12.1% [at 10 µM] (inactive)	
CCN(CC)CCCS(=O)(=O)N[C@H](CCc1ccccc1)c1nc(Cc2ccc(Br)cc2)no1		11.2 µM (active)
Cc1ncc(NC(=O)c2ccc(CN3CCN(C)CC3)c(C(F)(F)F)c2)cc1Nc1nccc(-c2cccnc2)n1		10 µM (active)
CNCc1ccc(-c2cc(-c3nc(-c4ccc(S(=O)(=O)C(C)C)cc4)cnc3N)on2)cc1		1.78 µM (active)
CCOc1ccc(-c2nc(-c3cccc4c3CCC4NCCO)no2)cc1OCC (configuration not stated)		11.2 µM (active)
CCCCCCCCC(=O)N[C@H](CN1CCCC1)[C@H](O)c1ccc2c(c1)OCCO2		8.91 µM (active)
Nc1ncnc2c1c(-c1ccc(Oc3ccccc3)cc1)nn2[C@@H]1CCCNC1	-5.36% (inactive)	
CC1(C)CC[C@]23CO[C@@]4(CCC5[C@@]6(C)CC[C@H](O[C@@H]7OC[C@H](O[C@@H]8O[C@H](CO)[C@@H](O)[C@H](O)[C@H]8O[C@@H]8OC[C@@H](O)[C@H](O)[C@H]8O)[C@H](O)[C@H]7O[C@@H]7O[C@H](CO)[C@@H](O)[C@H](O)[C@H]7O)[C@@](C)(CO)C6CC[C@@]5(C)[C@]4(C)C[C@H]2O)[C@@H]3C1 (some centres not stated)	13.9% [at 6.64 µM] (inactive)	

Structure (SMILES)	CPE rescue (activation)	Potency
CCCC[C@@H](C=O)NC(=O)[C@H](CC(C)C)NC(=O)OCc1ccccc1		0.355 µM (active)
Cc1cccc(/C=N/Nc2cc(N3CCOCC3)nc(OCCc3ccccn3)n2)c1		0.0142 µM (active)
CN(C)CCN(Cc1ccc(-c2ccc(CNCCc3ccccc3)cc2)cc1)C(=O)CCC1CCCC1	-14.6% (inactive)	
CC(=O)c1c(OCCN2CCCCC2)c(OCCC(C)c2ccc(F)cc2)c2oc(C)nc2c1C (configuration not stated)		10 µM (active)
CCCCNc1ncc2c(-c3ccc(CN4CCN(C)CC4)cc3)cn(C3CCC(O)CC3)c2n1 (configuration not stated)	-15.9% (inactive)	
Cc1cc(C)c(CNC(=O)c2cc(-c3ccc(N4CCN(C)CC4)nc3)cc3c2c(C)cn3C(C)C)c(=O)[nH]1		10 µM (active)
CN(C)c1nc(NC2CCC(NCCc3ccc(Br)cc3OC(F)(F)F)CC2)nc2ccccc12 (configuration not stated)	-11% (inactive)	
COc1cc(-n2cnc3cc(-c4ccc(Cl)cc4)sc3c2=O)ccc1OCCN1CCCC1		3.55 µM (active)
Fc1ccc2c(CCNCc3cccc(OCC(F)(F)C(F)F)c3)c[nH]c2c1		10 µM (active)
CCC(CC)COC(=O)[C@H](C)N[P@](=O)(OC[C@H]1O[C@@](C#N)(c2ccc3c(N)ncnn23)[C@H](O)[C@@H]1O)Oc1ccccc1		10 µM (active)
O=C1Nc2nc(-c3c(O)cccc3OCC3CC3)cc([C@@H]3CCCNC3)c2CO1		11.2 µM (active)
CONC(=O)Nc1ccc(-c2sc3c(c2CN(C)Cc2ccccc2)c(=O)n(-c2ccccc2)c(=O)n3Cc2c(F)cccc2F)cc1	19.2% (inactive)	
CC#C[C@@H](CC(=O)O)c1ccc(OCc2cccc(-c3ccc(C(F)(F)F)cc3)c2)cc1		11.2 µM (active)
Cc1cnc(NC(=O)c2cc(S(=O)(=O)N(C)C)ccc2N2CCCC2)s1		2.82 µM (active)
CN(C)CCN(Cc1ccccc1)C(=O)c1cc(-c2ccc(F)cc2)n2nc(C(C)(C)C)cc2n1	13.2% (inactive)	
COc1ccc(NS(=O)(=O)c2sc3ccc(Cl)cc3c2C)cc1N1CCNCC1		10 µM (active)
Cc1cc2cc(Oc3ccnc(Nc4cccc(CS(=O)(=O)NCCN(C)C)c4)n3)ccc2[nH]1	-4.16% (inactive)	
